M1 antag: human M1 muscarinic receptor antagonists, primary screen, CHO-K1 cells, Fluo-8 calcium fluorescence, 1536-well; Muscarinic acetylcholine receptor M1 (Homo sapiens), P11229; CHO-K1 hM1, ACh EC80 antagonist; inhibition, % at 3 µM; actives 1.3% (n = 360,000); AID 588852, 2011;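 active = percent inhibition above its own plate's cutoff, namely the mean of that plate's compound wells plus 3 SD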;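 note: peak over basal fluorescence ratio during 140 s after agonist addition; 0% = ACh EC80 plus DMSO and 100% = DMSO alone without agonist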
Target sequence (P11229 whole entry, looked up): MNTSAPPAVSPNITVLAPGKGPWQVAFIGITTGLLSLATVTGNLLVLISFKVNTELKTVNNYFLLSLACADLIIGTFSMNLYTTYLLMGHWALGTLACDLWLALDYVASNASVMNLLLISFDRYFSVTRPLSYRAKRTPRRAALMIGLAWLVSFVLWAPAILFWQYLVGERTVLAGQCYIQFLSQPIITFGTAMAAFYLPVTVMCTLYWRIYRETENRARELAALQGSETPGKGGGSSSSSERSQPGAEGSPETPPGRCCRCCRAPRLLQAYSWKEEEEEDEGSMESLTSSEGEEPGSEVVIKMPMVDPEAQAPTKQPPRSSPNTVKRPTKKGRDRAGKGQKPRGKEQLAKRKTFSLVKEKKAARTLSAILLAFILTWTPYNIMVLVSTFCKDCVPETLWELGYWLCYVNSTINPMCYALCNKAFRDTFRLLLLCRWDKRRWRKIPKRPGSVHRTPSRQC
M1 PAM: human M1 muscarinic receptor positive allosteric modulators, primary screen, CHO-K1 cells, Fluo-8 calcium fluorescence, 1536-well; AID 588819, 2011; Muscarinic acetylcholine receptor M1 (Homo sapiens), P11229; actives 0.088% (n = 360,000); activation, % at 3 µM; CHO-K1 hM1, ACh EC20; 0% = ACh EC20, 100% = maximal ACh; in the data active = activation above about 19%, passing the limit was not always enough
CHRM1 agonist: human M1 muscarinic receptor agonists, primary screen, Fluo-8 calcium fluorescence, CHO-K1 cells, HTS; Muscarinic acetylcholine receptor M1 (Homo sapiens), P11229; CHO-K1 hM1, agonist mode; 0% DMSO, 100% acetylcholine EC100; activation, % at 3 µM; actives 0.33% (n = 360,000);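 active = activation above the run's mean compound activation plus 3 SD, cut at about 16% in these data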;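 note: peak over basal fluorescence ratio within a 140 s kinetic read after compound addition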
CHO-K1 Ca antag: counter-screen for M1 antagonists: effect in parental CHO-K1 cells | actives 0.6% (n = 360,000) | ATP-induced calcium, Fluo-8 fluorescence | inhibition, % at 3 µM;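 active = inhibition above a per-plate cutoff, the plate's mean sample inhibition plus 3 SD, cut at about 24% in these data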;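 note: 0% = DMSO plus EC80 ATP and 100% = DMSO alone without ATP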
M1 ag parental: counter-screen for M1 agonists: effect in parental CHO-K1 cells; actives 0.48% (n = 360,000); Fluo-8 calcium fluorescence; scaled to maximal ATP response, vehicle zero; AID 602248, 2012; activation, % at 3 µM; in the data active = activation above about 15%;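 note: untransfected CHO-K1 host cells lacking M1 receptor as counterscreen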
CHO-K1 Ca PAM: nonselective calcium activators in parental CHO-K1 cells, primary screen, counter-screen for M1 PAM project, cell-based, Fluo-8 calcium fluorescence, full deck, 1536-well. ATP EC20; 0% at ATP EC20, 100% at ATP max. activation, % at 3 µM. actives 0.02% (n = 360,000). AID 602247, 2012;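 active = activation above the run cutoff, the mean activation of all test compounds plus 3 SD, cut at about 40% in these data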;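 note: peak over basal fluorescence ratio in a 140 s read after ATP addition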
Active calls of the source: *; ! = not active in a repeat. This is a sample that favours compounds with a hit; in the whole collection about 2.3% have one here.

SMILES	M1 antag	M1 PAM	CHRM1 agonist	CHO-K1 Ca antag	M1 ag parental	CHO-K1 Ca PAM
CN1CCN(c2ncccc2S(=O)(=O)N2CCCCC2)CC1	99*	-22	-5	19	0	-10
O=C(COc1ccc(Cl)cc1Cl)NC(=S)Nc1ccc(CN2CCOCC2)cc1	37*	-20	-6	4	5	-4
CCOC(=O)CC1COc2ccccc2N1C(=O)c1cccc([N+](=O)[O-])c1 (centres undefined)	-17	14	-8	7	0	28
CC1CC(=O)c2ccccc2C1C (centres undefined)	-5	4	-1	5	0	-13
COc1cc(OC)c(OC)cc1CN1CCCC(C(=O)c2ccc3c(c2)OCO3)C1 (centres undefined)	6	-13	-10	3	0	-2
Cc1nn(S(=O)(=O)c2ccccc2)c(C)c1Sc1ccc([N+](=O)[O-])cc1	13	-14	-4	-4	6	-2
Cc1c(C(=O)N2CCN(c3ccc(F)cc3)CC2)sc2ncnc(N3CCN(c4ccccn4)CC3)c12	32*	-20	-7	8	9	2
COc1ccc(C(=O)/C=C\c2ccc(NC(=O)c3cccs3)cc2)cc1	6	0	-5	27*	0	-8
COc1ccc(CNC(=O)c2cccc3c(-c4cccnc4)coc23)cc1OC	34*	-17	4	28*	15*	-8
Cc1cc(F)ccc1-c1cc(C(=O)NCc2ccc(C(F)(F)F)cc2)[nH]n1	9	1	32*	3	16*	26
COc1ccc2c(c1)OC[C@H]1[C@H]2N2C(=O)c3cc(Cl)ccc3NC(=O)[C@@]2(C)[C@H]1c1ccccc1	25	-16	-8	-15	1	19
CNC(=S)N(CCc1c(C)[nH]c2ccccc12)Cc1cccnc1	-13	5	-3	-13	2	4
CCOC(=O)N1CCN(C(=S)Nc2cccc(C)c2)CC1	-2	-1	19*	-2	0	12
CCC(=O)Nc1ccc(-c2cc3ccccc3oc2=O)cc1	7	7	1	25*	-1	-16
Cc1ccc(C)c(S(=O)(=O)N(C)C2CCS(=O)(=O)C2)c1 (centres undefined)	5	1	-3	-3	1	-5
CCOC(=O)Cc1csc(NC(=O)Nc2ccc(OC(F)(F)F)cc2)n1	41*	-17	5	34*	10	-15
COc1ccc(C(=O)NNC(=S)NC(=O)c2ccco2)cc1	-6	2	7	-4	7	8
CCN(CC#CCC(O)(c1ccccc1)C1CCCC1)C(C)C (centres undefined)	99*	-21	-5	-7	2	11
CCN1CCN(c2ccc(NC(=O)COc3ccc(Cl)cc3C)cc2)CC1	100*	-27	-8	-11	2	0
N#Cc1ccccc1Cn1cc(/C=C/[N+](=O)[O-])c2ccccc21	50*	8	4	-1	3	18
COC(=O)C(CC(=O)c1ccc(Cl)cc1)c1ccc(C)cc1 (centres undefined)	5	33*	-5	-2	-1	-4
CC1CCN(S(=O)(=O)c2ccc(NC(=O)CN3C(=O)NC(C)(c4ccccc4)C3=O)cc2)CC1 (centres undefined)	-3	5	-2	-2	2	-6
Cc1cccc(Nc2nc(N)nc(CN3CCN(Cc4ccc5c(c4)OCO5)CC3)n2)c1	21*	-16	-5	6	0	-1
O=C(COC(=O)COc1ccc2c(c1)CCC2)Nc1ccccc1C(F)(F)F	-1	4	0	-1	2	2
O=C(NCC1CCCO1)c1cc2c([nH]c3ccccc32)c(-c2cccc(Cl)c2)n1 (centres undefined)	35*	-24	-2	14	5	-19
COc1ccc(S(=O)(=O)Nc2ccc(Cc3ccncc3)cc2)cc1C	39*	-23	0	-4	12	1
CCOC(=O)C1CCCN(Cc2c(C(=O)N3CCOCC3)nc3ccccn23)C1 (centres undefined)	14	-10	23*	-12	0	-7

Source: PubChem (The Scripps Research Institute Molecular Screening Center)
